DT40 TDP1 CPT: qHTS for Inhibitors of human tyrosyl-DNA phosphodiesterase 1 (TDP1): qHTS in cells in presence of CPT. 420,000 compounds, 12% hits. chicken DT40 Tdp1-/-;hTDP1 cells + 20 nM CPT, ATP luminescence, 48 h. Potency, µM (doses to about 46.2 µM), inactives show at the top dose activity change, negative = growth inhibition, most hits filed as inhibitors; further: nearly all actives have a fitted effect of over 55% in size
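Chicken DT40 Tdp1-/- cells complemented with human TDP1, 400 cells/well, exposed to compounds plus 20 nM camptothecin for at least 48 h at 37 C; viability read as ATP content by CellTiter-Glo luminescence.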
HT1080-NT tox: qHTS for induction of synthetic lethality in tumor cells producing 2HG: qHTS for the HT-1080-NT fibrosarcoma cell line. HT-1080-NT fibrosarcoma viability, CellTiter-Glo ATP luminescence, 48 h. Potency, µM (top dose mostly 46.1 µM), for inactives: top-dose activity, negative = less viability, hits mostly cytotoxic. 360,000 compounds, 1.6% hits;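 further: NT is the 2HG producing partner of a matched IDH1 knockdown line; 0% = DMSO-treated cells and -100% = media-only wells without cells; nearly all actives have a fitted effect of over 55% in size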
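750 cells/well, RPMI + 5% FBS; 2 h settle, compound pin-transfer, 48 h at 37 degrees C. CellTiter-Glo 10 min RT, luminescence. Normalized to DMSO and media-only wells.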
HT1080 IDH1KD tx: qHTS for induction of synthetic lethality in tumor cells producing 2HG: qHTS for the HT-1080-IDH1KD cell line; 360,000 compounds, 2% hits; Potency, µM (top dose mostly 46.1 µM), without a hit: at the highest dose activity, negative = toxicity, hits mostly cytotoxic; HT-1080 IDH1 knockdown viability, ATP luminescence, 48 h;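 further: 0% = DMSO wells and -100% = cell-free medium wells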
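Luminescent ATP read-out (CellTiter-Glo, 10 min at room temperature) after 48 h compound exposure at 37 °C gave viability of IDH1-knockdown HT-1080 cells. Activity was normalised to DMSO and cell-free wells, then fitted as concentration-response curves.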
TDP1 cell noCPT: qHTS for Inhibitors of human tyrosyl-DNA phosphodiesterase 1 (TDP1): qHTS in cells in absence of CPT | DT40 Tdp1-/- hTDP1 cells, no CPT, ATP luminescence, 48 h | Potency, µM (doses to about 46.2 µM), for the others: at the highest dose activity change, negative = growth inhibition, actives largely listed as inhibitors | 420,000 compounds, 15% hits | AID 686978, 2013; further: nearly all actives have a fitted effect of over 55% in size
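Luminescent ATP content (CellTiter-Glo) served as the growth readout. Knockout chicken DT40 cells expressing human TDP1 were exposed to compounds without camptothecin for a minimum 48 hr at 37 °C.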
KB-V1 cytotox: qHTS assay for MDR1-selective chemotherapeutics: Primary screen using the drug-selected MDR subline cells KB-V1. KB-V1 MDR cells viability, CellTiter-Glo, 72 h. Potency, µM (series often up to 46.1 µM), hits mostly cytotoxic. 400,000 compounds, 3.4% hits; further: nearly all actives have a fitted effect of over 60% in size
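Cells of the MDR subline KB-V1 are plated, dosed with compound at multiple concentrations, and incubated 72 h at 37 degrees C; CellTiter-Glo is then added and luminescence read after 10 min.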
KB-3-1 cytotox: qHTS assay for MDR1-selective chemotherapeutics: Primary screen using the parental adenocarcinoma cell KB-3-1; AID 1347075, 2019; 400,000 compounds, 1.4% hits; Potency, µM (series often up to 46.1 µM), usual class: cytotoxic; KB-3-1 viability, CellTiter-Glo ATP luminescence, 72 h; further: nearly all actives have a fitted effect of over 60% in size
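KB-3-1 cells, DMEM (no phenol red) + 10% FBS; compound by pin transfer, 72 h, 37 °C. Readout: CellTiter-Glo luminescence after 10 min. Data normalized, curve-fitted.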
Starred values were filed as active, the others as inactive. Rows were chosen to be rich in hits. Some 19% of all compounds tested hit in one or more screens of this group. The call rests on the fitted dose curve; in most records, active means well fitted curve in the direction sought with a large enough effect; inconclusive means small, poorly fitted or top-dose-only effect, or another doubt; inactive means no such curve, though single readings can be large; an effect the other way counts as inactive or inconclusive. Unless noted, on the % scale 0 is the no-effect control and ±100 the full control effect; potency means the concentration at half of the fitted maximal effect.

`Cc1ccc(C(C)C)c(OCC#CCN2CCCC2)c1` gave DT40 TDP1 CPT -28.4%, HT1080-NT tox -0.7%, HT1080 IDH1KD tx -0.2%, TDP1 cell noCPT inconclusive, KB-V1 cytotox inactive and KB-3-1 cytotox inactive.
For Cc1cc(C=O)c(C)n1C1CC1 the results were DT40 TDP1 CPT -0.3%, HT1080-NT tox 12.2%, HT1080 IDH1KD tx 28.6%, TDP1 cell noCPT 1.4%, KB-V1 cytotox inactive and KB-3-1 cytotox inactive.
For O=[N+]([O-])c1cc(S(=O)(=O)c2ccc(O)c([N+](=O)[O-])c2)ccc1O the results were DT40 TDP1 CPT 7.4%, HT1080-NT tox 17.7%, HT1080 IDH1KD tx 7.8%, TDP1 cell noCPT 2.0%, KB-V1 cytotox inactive and KB-3-1 cytotox inactive.
Screening CCCC[C@H]1C(=O)O[C@H](C)[C@H](NC(=O)c2cccc(NC=O)c2OC)C(=O)O[C@@H](C)[C@@H]1OC(=O)CC(C)C returned DT40 TDP1 CPT inconclusive and TDP1 cell noCPT 6.75µM*.
`O=C(C[C@@H]1NCCC[C@H]1O)Cn1cnc2cc(Br)c(Cl)cc2c1=O` gave DT40 TDP1 CPT -0.6% and TDP1 cell noCPT -23.5%.
O=C(O)CC[N+](=O)[O-] was read as DT40 TDP1 CPT -0.9%, HT1080-NT tox 16.1%, HT1080 IDH1KD tx -1.6%, TDP1 cell noCPT -9.6%, KB-V1 cytotox inactive and KB-3-1 cytotox inactive.
`COc1ccc(CNS(=O)(=O)c2cc3c(cc2C)N(C)CCO3)cc1` gave DT40 TDP1 CPT inconclusive, HT1080-NT tox 3.5%, HT1080 IDH1KD tx -27.1%, TDP1 cell noCPT 14.6µM*, KB-V1 cytotox inactive and KB-3-1 cytotox inconclusive.
`CCOC(=O)c1c(C)n(Cc2ccccc2)c2ccc(OCC(O)CNC(C)(C)C)cc12` (stereo unspecified) gave DT40 TDP1 CPT inconclusive, HT1080-NT tox inconclusive, HT1080 IDH1KD tx 16.4µM*, TDP1 cell noCPT 18.4µM*, KB-V1 cytotox inactive and KB-3-1 cytotox inactive.
For COc1cc2c(cc1OC)C(C(=O)NCCC(C)C)C1CCCCN1C2=O (stereo unspecified) the results were DT40 TDP1 CPT -3.3%, HT1080-NT tox 14.5%, HT1080 IDH1KD tx 12.7%, TDP1 cell noCPT -1.3%, KB-V1 cytotox inconclusive and KB-3-1 cytotox inactive.
c1ccc(C2NCCc3[nH]cnc32)cc1 (stereo unspecified) was read as DT40 TDP1 CPT -3.2%, HT1080-NT tox 19.1%, HT1080 IDH1KD tx 12.0%, TDP1 cell noCPT -1.8%, KB-V1 cytotox inactive and KB-3-1 cytotox inactive.
Screening O=C(c1cc(C(=O)NCc2ccccc2)c(=O)n(Cc2ccccc2)c1)c1cc(Br)ccc1O returned DT40 TDP1 CPT inconclusive, HT1080-NT tox -3.9%, HT1080 IDH1KD tx inconclusive, TDP1 cell noCPT 25.9µM*, KB-V1 cytotox 2.31µM* and KB-3-1 cytotox inconclusive.
COc1ccc(-c2coc3cc(OC(=O)N4CCOCC4)ccc3c2=O)cc1 was read as DT40 TDP1 CPT 13µM*, HT1080-NT tox 22.5%, HT1080 IDH1KD tx -4.8%, TDP1 cell noCPT 18.4µM*, KB-V1 cytotox inconclusive and KB-3-1 cytotox inactive.
CC(=O)NC(Cc1ccc(N(CCCl)CCCl)cc1)C(=O)NC(CC(C)C)C(=O)O (stereo unspecified) was read as DT40 TDP1 CPT inconclusive, HT1080-NT tox 0.3%, HT1080 IDH1KD tx -2.4%, TDP1 cell noCPT 14.6µM*, KB-V1 cytotox inactive and KB-3-1 cytotox inactive.
Cc1cccc(-n2c(/C=C/c3ccccn3)nc3ccccc3c2=O)c1 was read as DT40 TDP1 CPT 23.1µM*, HT1080-NT tox 1.5%, HT1080 IDH1KD tx 3.2%, TDP1 cell noCPT inconclusive, KB-V1 cytotox inconclusive and KB-3-1 cytotox inconclusive.
For Cc1cccc(-n2c(-c3ccco3)nc3ccccc3c2=O)c1C the results were DT40 TDP1 CPT 8.2µM*, HT1080-NT tox -0.4%, HT1080 IDH1KD tx -19.7%, TDP1 cell noCPT 16.4µM*, KB-V1 cytotox inactive and KB-3-1 cytotox inactive.
For COc1ccc(N2C(=O)NC(=O)/C(=C/c3ccc([N+](=O)[O-])s3)C2=O)cc1 the results were DT40 TDP1 CPT 14.6µM*, HT1080-NT tox -6.0%, HT1080 IDH1KD tx -0.4%, TDP1 cell noCPT 6.51µM*, KB-V1 cytotox inactive and KB-3-1 cytotox inactive.
For CCOP(=O)(OCC)C(NC(=O)C(C)C)C(Cl)(Cl)Cl (stereo unspecified) the results were DT40 TDP1 CPT -8.3%, HT1080-NT tox 10.4%, HT1080 IDH1KD tx 13.5%, TDP1 cell noCPT -5.6%, KB-V1 cytotox inactive and KB-3-1 cytotox inactive.
`CS(=O)(=O)N1CCN(C(=N)N[N+](=O)[O-])CC1` gave DT40 TDP1 CPT inconclusive, HT1080-NT tox -4.2%, HT1080 IDH1KD tx 11.7%, TDP1 cell noCPT inconclusive, KB-V1 cytotox inactive and KB-3-1 cytotox inactive.
CC/C(=N\NC(=O)c1ccccc1)c1c(O)n(C2CCCCC2)c(=O)[nH]c1=O was read as DT40 TDP1 CPT 0.4%, HT1080-NT tox 3.4%, HT1080 IDH1KD tx -1.7%, TDP1 cell noCPT -15.1%, KB-V1 cytotox inactive and KB-3-1 cytotox inactive.
For Cc1cccc(-n2c(/C=C/c3c[nH]c4ccccc34)nc3ccccc3c2=O)c1 the results were DT40 TDP1 CPT 2.59µM*, TDP1 cell noCPT 2.59µM*, KB-V1 cytotox inconclusive and KB-3-1 cytotox inactive.
Screening Cc1nn(Cc2c(Cl)cccc2Cl)c(Cl)c1C(=O)O returned DT40 TDP1 CPT 19.6%, HT1080-NT tox -1.4%, HT1080 IDH1KD tx 4.7%, TDP1 cell noCPT 14.2%, KB-V1 cytotox inactive and KB-3-1 cytotox inactive.
`Cc1nn(C(C)(C)C)c(C)c1/C=N/OC(=O)Nc1ccc(Cl)cc1` gave DT40 TDP1 CPT inconclusive, HT1080-NT tox -19.0%, HT1080 IDH1KD tx -3.5%, TDP1 cell noCPT inconclusive, KB-V1 cytotox inactive and KB-3-1 cytotox inactive.
`COc1cc(C)c(C(=O)CC(=O)c2c(C)cc(OC)cc2C)c(C)c1` gave DT40 TDP1 CPT 14.6µM*, HT1080-NT tox -13.6%, HT1080 IDH1KD tx inconclusive, TDP1 cell noCPT 11.6µM*, KB-V1 cytotox inactive and KB-3-1 cytotox inactive.

Assay outcomes as filed in PubChem BioAssay.
